# The campaign covered roughly 200,000 compounds. About 18,000 (9%) were called active. The sample as a whole holds a higher share of actives than the screen did. A number with no mark means an inactive call. Rule as the data show it: active = inhibition above about 50%; inactive = the rest.
# Experiment: antileishmanial activity against promastigotes – primary screen (AID 1063);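 also: promastigotes grown with compound for 44 hours at 28 °C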
# Conditions: Leishmania major promastigotes, resazurin fluorescence viability; at 10 µM; active compounds read high
row,SMILES,inhibition
1,Cc1cc(C)nc(SCC(=O)N(C)C)n1,-4.86%
2,CCCCNS(=O)(=O)c1ccc2nc(SCC(=O)Nc3cc(C)cc(C)c3)[nH]c2c1,-3.48%
3,COn1c(-c2ccc(Cl)cc2Cl)nc2ncccc21,-6.75%
4,c1ccc2[nH]c(-c3nc4ccccc4[nH]3)nc2c1,33.9%
5,COc1cc(NC(=O)c2cccnc2SC)cc(OC)c1,1.73%
6,CCc1cccc(NC(=O)CCNS(=O)(=O)c2cccc3nonc23)c1,-7.76%
7,OC1CCCN(c2ncnc3c2nnn3Cc2c(F)cccc2Cl)C1 (stereo unspecified),-5.48%
8,CN(C(=O)CSc1nnc(Nc2ccccc2)s1)C1CCS(=O)(=O)C1 (stereo unspecified),-3.39%
9,Cc1nnc(SCCCCSc2nnc(C)c(=O)[nH]2)[nH]c1=O,-5.64%
10,CCCCCCC(=O)Nc1nc(C)c(-c2csc(Nc3cccc(OC)c3)n2)s1,56.1% (active)
11,CC1Cc2ccccc2N1C(=O)CSc1nnc(C2CC2)n1C (stereo unspecified),14.8%
12,COc1ccc(Cl)cc1NC(=O)C(C)N1CCc2ccccc21 (stereo unspecified),16.9%
13,Cc1nnsc1C(=O)Nc1cccc(Cl)c1C,-7.14%
14,O=C(Nc1ccc2ccccc2c1)/C(=C\c1ccc2c(c1)OCO2)NC(=O)c1ccco1,1.7%
15,O=C(Cc1ccc(Cl)c(Cl)c1)Nc1ccc(SC(F)F)cc1,4.28%
16,CCOC(=O)N1CCN(C(=O)C2CCN(S(C)(=O)=O)CC2)CC1,-5.19%
17,CCN1C(=O)C(CC(=O)Nc2cc(C)ccc2C)SC1=Nc1ccc(S(N)(=O)=O)cc1 (stereo unspecified),10.5%
18,COc1ccc(C(=O)Nc2ccccc2C(=O)N/N=C/c2ccccc2OC)cc1,6.31%
19,COc1cccc(CNn2cn[nH]c2=S)c1OCc1ccccc1,15.9%
20,CC(Nc1ccccc1)c1cccnc1 (stereo unspecified),12.1%
21,O=C(c1ccc(OC2CCN(Cc3ccccn3)CC2)cc1)N1CCCCCC1,39.9%
22,N=c1n(Cc2ccc(Cl)cc2)c2ccccc2n1CC(O)c1ccco1 (stereo unspecified),85.3% (active)
23,COc1ccccc1Nc1nc(N)nc(CN(C)C2CCCCC2)n1,0.98%
24,COc1ccc(-c2csc(NC(=O)COC(=O)c3ccc(Br)o3)n2)cc1,95.2% (active)

row,SMILES,inhibition
1,CC(OC(=O)c1ccccc1N1C(=O)C2C3CCC(C3)C2C1=O)C(=O)c1ccccc1 (stereo unspecified),32%
2,COC(=O)C1=C(Nc2ccc(OC)cc2)C=C(C)C(C(=O)OC)C1c1ccc(C)cc1 (stereo unspecified),24.6%
3,O=C(CCCN1C(=O)/C(=C/c2ccco2)SC1=S)Nc1ccccc1,10.2%
4,CCCOC1CCCN(Cc2cn(C)nc2-c2ccccc2F)C1 (stereo unspecified),-5.85%
5,COc1ccc(C(=O)Nc2ccc(CN3CCOCC3)cc2)cc1,0.71%
6,CCCCNS(=O)(=O)c1ccc(S(=O)(=O)n2cnc3ccccc32)cc1,-3.46%
7,Cc1ccc(OCCCC(=O)N2CCOCC2)c(C)c1,-2.9%
8,NC(=O)C1CCN(C(=O)COc2cccc3cccnc23)CC1,-6.58%
9,CCOC(=O)CCCN1CC(O)=C(c2nc3ccccc3s2)C1=N,17%
10,CCC(CC)C(=O)N1CCN(c2cccc(C)c2C)CC1,-3.72%
11,Cc1cccc(C)c1NC(=O)c1ccc(CN2CCc3ccccc3C2)cc1,73.9% (active)
12,Cc1ccccc1N/C(SCc1ccc(Cl)cc1)=C(/C#N)C(N)=O,25.8%
13,Cc1ccnc(SCCn2c(N(C)Cc3ccccc3)nc3c2c(=O)n(C)c(=O)n3C)n1,34.8%
14,Cc1c(CCO)sc[n+]1CC(=O)OC12CC3CC(CC(C3)C1)C2,30.7%
15,Cc1ccc(CCCOC(=O)C[N+]2(C)CCCCC2)cc1,-3.49%
16,c1ccc2sc(NN=C3CCCC3)nc2c1,57% (active)
17,COc1cccc(OC)c1C(=O)NC(=S)NCc1ccco1,0.66%
18,COc1cc(S(=O)(=O)N(Cc2cccs2)C2CC2)ccc1-n1cnnn1,99.8% (active)
19,Cc1ccccc1NC(=O)CSC1=NCCN1,-2.55%
20,COc1ccccc1CN(C)c1nnnn1-c1ccccc1,6.46%
21,O=C(NCCCN1CCOCC1)c1ccccc1NS(=O)(=O)c1ccc(F)cc1,-1.28%
22,CCc1ccccc1NC(=S)N(CCN1CCCCCC1)Cc1ccco1,21.6%
23,O=S(=O)(c1ccc(-c2ccccc2)cc1)N1CCCC1,-7.57%
24,COc1ccc(O)c(C=Nc2cc(C)on2)c1,-9.53%

row,SMILES,inhibition
1,Cc1cccc2cc(CN(C(=O)c3cccs3)c3ccccc3)c(=O)[nH]c12,-3.04%
2,CCc1ccccc1NC(=O)/C(=C/c1ccccc1)c1ccccc1,66% (active)
3,CN(C(=O)CSc1nnc(-c2c[nH]c3ccccc23)o1)C1CCS(=O)(=O)C1 (stereo unspecified),0.33%
4,C=CCc1cccc2cc(C(=O)NC3CCCC3)c(=O)oc12,3.36%
5,O=C(c1ccccc1-c1ccccc1)N1CCOCC1,1.25%
6,COc1ccc(C)cc1NC(=O)Nc1ccccc1SC,10.1%
7,CCc1c(C)nc2cc(C)[nH]n2c1=O,65% (active)
8,O=C(/C=C/c1cccs1)c1cc(Cl)ccc1OC(=O)N1CCOCC1,100% (active)
9,COc1ccc(-c2nc3ccccc3n2CCC(C)C)cc1OC,66.8% (active)
10,COc1cccc(/C=C2\SC(=N)N(c3ccc(F)cc3)C2=O)c1,5.76%
11,COc1ccc(NC(=O)CN(C)S(=O)(=O)c2ccccc2)cc1OC,-1.12%
12,O=C(Cc1ccccc1Cl)N1CCN(c2ccccn2)CC1,-2.27%
13,Cn1c(=O)c2cc(S(=O)(=O)NCCC(=O)Nc3ccc(F)cc3F)ccc2n(C)c1=O,8.04%
14,Clc1ccc(-c2nc3ccccn3c2CN2CCSCC2)cc1,77.4% (active)
15,COc1ccc(CCNC(=O)CSc2nc(-c3ccc(OC)c(OC)c3)ccc2C#N)cc1,27.6%
16,COc1cccc(CNC(=O)CCC2CCCN(Cc3ccc(OC(F)F)cc3)C2)c1 (stereo unspecified),98.5% (active)
17,COc1ccc(-n2cnnc2SCC(=O)Nc2cccc([N+](=O)[O-])c2)cc1,-9.51%
18,COc1ccc(C2CC(c3ccc(Cl)cc3Cl)Nc3nc(N)nn32)cc1OC (stereo unspecified),-5%
19,O=C(c1cccc(F)c1)N1CCN(c2ccc([N+](=O)[O-])c3cccnc23)CC1,45.7%
20,Cc1[nH]n(-c2cccc(Cl)c2)c(=O)c1/C=N/n1c(C)nc2ccccc2c1=O,-15.8%
21,Cc1cnc(NC(=O)CSc2nnc(-c3ccccc3)n2Cc2ccccc2)s1,12.5%
22,O=C(NCCCN1CCOCC1)c1ccc(N2CCCC2)c([N+](=O)[O-])c1,-1.2%
23,O=[N+]([O-])c1ccc(N2CCN(S(=O)(=O)c3ccc4ccccc4c3)CC2)cc1NCc1ccco1,-0.79%
24,CCc1cc2cc(OC)ccc2nc1SCC(=O)Nc1cc(OC)c(OC)cc1C(=O)O,-7.93%

row,SMILES,inhibition
1,Cc1noc(C)c1CCC(=O)O,-0.11%
2,COc1ccc(C(=O)CSc2nnnn2C)c(OC)c1,-1.53%
3,COc1cc(OC)c(C2=NOC(C(=O)Nc3c(C)n(C)n(-c4ccccc4)c3=O)C2)cc1Cl (stereo unspecified),-5.3%
4,C=CCn1c(SCc2cc(C(=O)OC)c(C)o2)nnc1-c1ccncc1,-5.9%
5,Cc1nn(C)c(Oc2ccccc2)c1CCNS(=O)(=O)c1ccc(F)cc1,97.5% (active)
6,CC1CCCCC1NC(=O)CO/N=C/c1ccc(OC(F)F)cc1 (stereo unspecified),13.4%
7,Cc1nc(CN2CCN(C(=O)CCc3nnc(Cc4c[nH]c5ccccc45)o3)CC2)cs1,0.41%
8,CC(=O)NC1CC2CCCC(C1)N2CC(=O)Nc1ccccc1 (stereo unspecified),-0.85%
9,Cc1nnc(NC(=O)/C=C/c2ccco2)s1,21.5%
10,Cc1cc(C)c2c3c(sc2n1)C(c1ccccc1)C(C#N)=C(N)O3 (stereo unspecified),100% (active)
11,Cc1ccc2c(c1)C1CN(C)CCC1N2C(=S)Nc1ccc(OC(F)F)cc1 (stereo unspecified),34.5%
12,CCOc1ccc(C(CC(=O)O)NC(=O)C23CC4CC(CC(C4)C2)C3)cc1OC (stereo unspecified),3.74%
13,N/C(=N\OC(=O)CCc1ccccc1)c1cccnc1,-5.44%
14,CCOc1cccc(/C=C/c2ccc3ccccc3n2)c1OC(C)=O,66% (active)
15,CCn1cc(CNC(=O)c2cc([N+](=O)[O-])c(C)c([N+](=O)[O-])c2)cn1,18.8%
16,COc1ccccc1N1CCN(C(=O)CN(Cc2ccc(Cl)cc2)S(C)(=O)=O)CC1,-0.49%
17,O=c1[nH]c(N2CCN(Cc3ccc4c(c3)OCO4)CC2)nc2c1CCCC2,0.88%
18,CCC(C)NC(=O)Cn1nc(C(F)(F)F)c2c1CCC2 (stereo unspecified),-5.4%
19,COC(=O)c1sc2[nH]c(=S)n(N)c(=O)c2c1C,-7.2%
20,CCn1c(/C=C/c2ccc([N+](=O)[O-])o2)nc2ccccc2c1=O,100% (active)
21,CCn1ccnc1CN(C)Cc1nc(-c2ccc3c(c2)OCO3)no1,1.95%
22,CCn1cnc2scc(-c3ccc(C)c(C)c3)c2c1=O,-4.16%
23,O=[N+]([O-])c1cc(Br)c(O)c(/C=N/Nc2nc3ccccc3s2)c1,-6.02%
24,Cc1cccc(C(=O)N2CCC(c3nc4ccccc4s3)CC2)c1,-2.51%

# — PubChem BioAssay AID1063 (University of Pittsburgh Molecular Library Screening Center, 2008)
